# Data taken from PubChem BioAssay (NCI).
# Values joined by “and” are separate entries in the source; they are usually repeats but may differ in a detail not shown here. Equal values may be shown once. This is part of a sample that, as a whole, favours compounds with a hit. Of some 79,000 tested, about 15% had one in any assay. Some compounds were tested as several samples or in several runs, with calls that do not always agree. Active and inactive are the calls of the source. Rule as the data show it: active = growth inhibition above about 70%; inactive = the rest.
# Assays:
# [1] = NCI Yeast Anticancer Drug Screen. Data for the rad50 strain (AID 155);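 also: 0% = growth of vehicle-only cultures of the same strain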; settings: S. cerevisiae rad50 strain growth inhibition, stronger effect = higher value
# Outline: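 Vehicle-treated cultures provide the reference for the growth inhibition reported for compound-exposed, repair-deficient yeast.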
# [2] = NCI Yeast Anticancer Drug Screen. Data for the mec2-1 strain (AID 157); settings: S. cerevisiae mec2-1 strain, stronger effect = higher value
# Outline: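 Growth inhibition is read against vehicle-treated controls after compound exposure of the mec2-1 yeast strain, which is defective in DNA damage repair or cell cycle control.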
# [3] = NCI Yeast Anticancer Drug Screen. Data for the sgs1 mgt1 strain (AID 161);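 also: 0% = growth of cultures given vehicle only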; settings: S. cerevisiae sgs1 mgt1 strain, stronger effect = higher value
# Outline: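 Yeast cells carrying a defined DNA-repair defect were exposed to test compounds. Growth inhibition was measured relative to vehicle-treated controls.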
# [4] = NCI Yeast Anticancer Drug Screen. Data for the bub3 strain (AID 167); settings: S. cerevisiae bub3 mutant strain, stronger effect = higher value
# Outline: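 Mutant yeast screening strain plus compound; vehicle-treated cultures serve as the 0% inhibition reference.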
# [5] = NCI Yeast Anticancer Drug Screen. Data for the mlh1 rad18 strain (AID 175); settings: S. cerevisiae mlh1 rad18 strain growth inhibition, stronger effect = higher value
# Outline: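 Cells of a genetically altered yeast strain, deficient in DNA damage repair, were treated with compound. Their growth was then compared with that of vehicle-treated cultures to give inhibition.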
# [6] = NCI Yeast Anticancer Drug Screen. Data for the cln2 rad14 strain (AID 165);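 also: 0% = growth equal to vehicle treated cultures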; settings: S. cerevisiae cln2 rad14 strain, stronger effect = higher value
# Outline: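 Growth inhibition, relative to vehicle-treated controls, is the read-out. The test organism is a yeast strain with defined genetic alterations, cln2 rad14.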
# [7] = at 5.0 µM (retest, dose inferred, filed as 0.5)
# [8] = at 50.0 µM (retest, dose inferred, filed as 5.0)
SMILES,"growth inhibition [1, 7]","growth inhibition [1, 8]",growth inhibition ([1]; at 50.0 µM),"growth inhibition [2, 7]","growth inhibition [2, 8]",growth inhibition ([2]; at 50.0 µM),"growth inhibition [3, 7]","growth inhibition [3, 8]",growth inhibition ([3]; at 50.0 µM),"growth inhibition [4, 7]","growth inhibition [4, 8]",growth inhibition ([4]; at 50.0 µM),"growth inhibition [5, 7]","growth inhibition [5, 8]",growth inhibition ([5]; at 50.0 µM),"growth inhibition [6, 7]","growth inhibition [6, 8]",growth inhibition ([6]; at 50.0 µM)
COc1cc2c3c(c1)-c1c(ccc(OC)c1OC)CC3N(CCCl)CC2 (centres undefined),15% (inactive),92% (active),87% (active),11% (inactive),69% (inactive),38.9% (inactive),7% (inactive),71% (active),77.2% (active),13% (inactive),75% (active),28.9% (inactive),12% (inactive),78% (active),86.7% (active),–,–,–
CCCCCC(Cn1ccnc1)c1ccc(Cl)cc1Cl (centres undefined),72% (active),95% (active),99.5% (active),50% (inactive),94% (active),99% (active),69% (inactive),97% (active),99.4% (active),72% (active),99% (active),99.8% (active),72% (active),100% (active),99.6% (active),–,–,–
Nc1ccc(Cc2ccc(N)c(Cl)c2)cc1Cl,-6% (inactive),90% (active),78% (active),-8% (inactive),78% (active),95.1% (active),-1% (inactive),92% (active),95.2% (active),0% (inactive),93% (active),96.8% (active),-3% (inactive),97% (active),97.2% (active),–,–,–
O=S(=O)(O)O,–,–,–,–,–,–,–,–,–,–,–,–,–,–,-10.7% (inactive) and 13.2% (inactive) and -10.6% (inactive),–,–,–
O=C(Nc1ccccc1)OC(C[N+](=O)[O-])C(Cl)(Cl)Cl (centres undefined),12% (inactive),99% (active),99.3% (active),–,–,–,5% (inactive),99% (active),99.1% (active),2% (inactive),100% (active),99.2% (active),11% (inactive),99% (active),99.2% (active),10% (inactive),91% (active),42.6% (inactive)
CCOC(=O)c1ccccc1N,6% (inactive),4% (inactive),-2.65% (inactive),2% (inactive),1% (inactive),1.2% (inactive),–,–,–,0% (inactive),6% (inactive),7.7% (inactive),-1% (inactive),4% (inactive),-17.9% (inactive),2% (inactive),-4% (inactive),45.8% (inactive)
O=C1c2ccccc2-c2cccc3cccc1c23,3% (inactive),-52% (inactive),-13.8% (inactive) and 32.1% (inactive),-12% (inactive),-26% (inactive),4.65% (inactive) and 0.55% (inactive),-9% (inactive),-40% (inactive),-14.2% (inactive) and -19.6% (inactive),-15% (inactive),-88% (inactive),-2.35% (inactive) and 10.1% (inactive),-1% (inactive),-39% (inactive),-6.8% (inactive) and 24.3% (inactive),–,–,–
c1ccncc1,17% (inactive),20% (inactive),–,-2% (inactive),7% (inactive),–,-4% (inactive),19% (inactive),–,-3% (inactive),6% (inactive),–,8% (inactive),32% (inactive),–,0% (inactive),-1% (inactive),–
CCC(C)N1CN(c2ccccc2)C2(CCN(CC3COc4ccccc4O3)CC2)C1=O (centres undefined),1% (inactive),-7% (inactive),-5.3% (inactive),–,–,–,18% (inactive),9% (inactive),18.2% (inactive),9% (inactive),32% (inactive),66.7% (inactive),-26% (inactive),6% (inactive),12.6% (inactive),11% (inactive),13% (inactive),8.65% (inactive)
ClCC[N+]12CC[N+](CCCl)(CC1)C2,59% (inactive),97% (active),–,50% (inactive),98% (active),–,86% (active),99% (active),–,82% (active),98% (active),–,47% (inactive),97% (active),–,75% (active),98% (active),–
C[C@]12CC[C@H](OC(=O)COc3ccc(N(CCCl)CCCl)cc3)C[C@@H]1CC[C@@H]1[C@@H]2CC[C@]2(C)NC(=O)CC[C@@H]12,17% (inactive),50% (inactive),70% (active),7% (inactive),11% (inactive),49.2% (inactive),19% (inactive),57% (inactive),19.1% (inactive),22% (inactive),59% (inactive),16.1% (inactive),25% (inactive),48% (inactive),8.2% (inactive),–,–,–
CCCOc1ccc(/C=C/[N+](=O)[O-])cc1N,58% (inactive),99% (active),99.2% (active),52% (inactive),99% (active),99.5% (active),–,–,–,34% (inactive),99% (active),99.5% (active),49% (inactive),99% (active),99.3% (active),17% (inactive),99% (active),98.9% (active)
[CH3][Sn]([CH3])([Cl])[c]1cc[c]([Sn]([CH3])([CH3])[Cl])cc1,26% (inactive),84% (active),78% (active),-1% (inactive),50% (inactive),72.5% (active),6% (inactive),80% (active),85.5% (active),10% (inactive),80% (active),81.3% (active),20% (inactive),87% (active),80.2% (active),–,–,–
COc1cc2c(cc1OC)C13CCN4CC5=CCOC6CC(=O)N2C1C6C5CC43 (centres undefined) (tested in a mixture with another compound),-6% (inactive),-24% (inactive),7.15% (inactive) [middle of 6 runs],-2% (inactive),1% (inactive),–,-13% (inactive),-8% (inactive),–,0% (inactive),-2% (inactive),-1.4% (inactive) [middle of 6 runs],-2% (inactive),-4% (inactive),–,-3% (inactive),2% (inactive),–
O=[N+]([O-])c1cc2c([N+](=O)[O-])cccc2o1,15% (inactive),98% (active),95.9% (active),8% (inactive),99% (active),99.7% (active),–,–,–,7% (inactive),98% (active),99.5% (active),74% (active),99% (active),99.5% (active),0% (inactive),99% (active),97.3% (active)
O=C1[O][Hg][c]2cccc3cccc1c23,99% (active),99% (active),98.3% (active),–,–,–,99% (active),99% (active),98.9% (active),100% (active),58% (inactive),98.2% (active),100% (active),99% (active),97.5% (active),89% (active),99% (active),98.2% (active)
CS(=O)(=O)[O-].CS(=O)(=O)[O-].NC1CCCCC1N.[Pt+4] (centres undefined),99% (active),99% (active),90.7% (active),100% (active),99% (active),91.2% (active),–,–,–,99% (active),99% (active),91.2% (active),99% (active),98% (active),88.3% (active),100% (active),99% (active),90.9% (active)
CC(=O)OC1CCC2(C)C3CCC4(C)C(OC(=O)c5ccccc5)CCC4C3CC(Br)C2(O)C1 (centres undefined),35% (inactive),56% (inactive),87.1% (active),27% (inactive),39% (inactive),87.9% (active),–,–,–,45% (inactive),56% (inactive),86.8% (active),42% (inactive),56% (inactive),85.7% (active),40% (inactive),44% (inactive),90.8% (active)
CC12CCC3C(CCC4CC(N5CCCCC5)=CCC43C)C1CCC2O (centres undefined),-3% (inactive),98% (active),48.5% (inactive),-12% (inactive),97% (active),89.4% (active),–,–,–,-8% (inactive),98% (active),84.5% (active),-3% (inactive),98% (active),98.5% (active),5% (inactive),98% (active),73% (active)
c1ccc2c[n+](CCCCCCCCCC[n+]3ccc4ccccc4c3)ccc2c1,67% (inactive),95% (active),89.2% (active),–,–,–,79% (active),98% (active),90.5% (active),88% (active),99% (active),91.3% (active),72% (active),94% (active),88.1% (active),68% (inactive),98% (active),83.7% (active)
COc1ccc(Br)cc1/C=C/[N+](=O)[O-],90% (active),99% (active),99.3% (active),90% (active),99% (active),99.2% (active),91% (active),99% (active),99.4% (active),92% (active),99% (active),96.1% (active),92% (active),99% (active),98.7% (active),–,–,–
N#C[SH2+].N#C[SH2+].N#C[SH2+].N#C[SH2+].[Cu+2].c1ccc(C[P+](c2ccccc2)(c2ccccc2)c2ccccc2)cc1,14% (inactive),87% (active),96.8% (active),–,–,–,21% (inactive),91% (active),97.9% (active),5% (inactive),90% (active),92.9% (active),45% (inactive),97% (active),97.2% (active),-8% (inactive),82% (active),90.7% (active)
C[C@H]1CCC/C=C/[C@@H]2C[C@H](O)C[C@H]2[C@H](O)/C=C/C(=O)O1,5% (inactive) and 15% (inactive),98% (active) and 99% (active),–,10% (inactive) and 26% (inactive),99% (active) and 100% (active),–,13% (inactive) and 21% (inactive),99% (active),90.3% (active) and 5.45% (inactive) and 90.8% (active),4% (inactive) and 31% (inactive),97% (active) and 98% (active),90.8% (active) and 1.65% (inactive) and 90.9% (active),17% (inactive) and 42% (inactive),99% (active),90.8% (active) and 13.7% (inactive) and 39% (inactive),7% (inactive) and 27% (inactive),99% (active),–
